Drawing on PubChem BioAssay AID493170 (National Center for Advancing Translational Sciences (NCATS), 2011), this text covers Potency for 23 molecules.

Records with an inconclusive call do not appear. Entries that show only a call come without a potency. Active and inactive are the calls of the source. Calls come from the whole dose curve; as a rule, active = well fitted inhibition curve with a large enough effect; inconclusive = small, poorly fitted or top-dose-only effect, or effect the other way; inactive = flat fitted curve, though single readings scatter.
Potency is the fitted concentration of half-maximal effect.

Sequence of Ubiquitin carboxyl-terminal hydrolase 2 (Homo sapiens) (O75604 whole entry, looked up): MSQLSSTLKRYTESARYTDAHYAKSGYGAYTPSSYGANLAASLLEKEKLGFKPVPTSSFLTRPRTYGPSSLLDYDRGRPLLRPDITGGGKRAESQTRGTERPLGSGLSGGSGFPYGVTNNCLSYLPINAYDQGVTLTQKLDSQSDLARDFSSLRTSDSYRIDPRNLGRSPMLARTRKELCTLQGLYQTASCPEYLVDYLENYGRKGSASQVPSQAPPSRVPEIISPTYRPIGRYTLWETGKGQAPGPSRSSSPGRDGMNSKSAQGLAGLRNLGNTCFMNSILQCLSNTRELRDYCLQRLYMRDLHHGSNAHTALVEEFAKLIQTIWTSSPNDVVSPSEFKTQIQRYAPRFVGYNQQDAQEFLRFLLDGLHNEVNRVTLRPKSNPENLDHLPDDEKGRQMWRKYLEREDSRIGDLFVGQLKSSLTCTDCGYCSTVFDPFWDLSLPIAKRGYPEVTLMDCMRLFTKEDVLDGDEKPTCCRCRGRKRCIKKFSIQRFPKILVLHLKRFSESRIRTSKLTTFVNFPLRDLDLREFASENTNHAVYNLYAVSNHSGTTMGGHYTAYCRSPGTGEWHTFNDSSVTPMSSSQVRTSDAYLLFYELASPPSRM

In the experiment the target is Ubiquitin carboxyl-terminal hydrolase 2 (Homo sapiens) (UniProt O75604). Nature of the experiment: Ub-rhodamine 110 based assay for inhibitors Ubiquitin-specific Protease USP2a. Note: nearly all actives have a fitted effect of over 50% in size. The note with it: USP2a Ub-rhodamine110 cleavage, fluorescence; series mostly up to 38.3 µM. A digest of the protocol:
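Kinetic fluorescence (485/531 nm) read each minute over 7 min after adding Ub-Rhod110 (150 nM final) to USP2a (5 nM final). The enzyme had 30 min RT exposure to compounds beforehand in Tris pH 8.0 buffer with CaCl2, CHAPS and beta-ME.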
For the molecule `O=C(Nc1ccc2nc(-c3ccco3)c(-c3ccco3)nc2c1)N1CCN(c2ccccn2)CC1`, the Potency is 3.55 µM (active).
The result for `CC(=O)Nc1ccc(NC(=O)C2CCCN(S(=O)(=O)c3ccc(Cl)cc3)C2)cc1` (stereo not drawn) reads “inactive”; that for `CCOC(=O)c1ccc(NC(=O)C2=C(C)Nc3nc(CCCO)nn3C2c2cccc(C)c2)cc1` (stereo not drawn), “inactive”.
As to `CCOC(=O)N1CCN(C(=O)CN(c2ccc(Oc3ccccc3)cc2)S(C)(=O)=O)CC1`, the Potency entry was “inactive”.
As for `Cc1ccc([C@@H]2CC=C(C(=O)O)[C@H](c3ccc(C(C)(C)C)cc3)N2S(=O)(=O)c2ccc(C)cc2)cc1`, the Potency is 10 µM (active).
In the case of `Cc1c(C(=O)NCc2c(F)cc(F)cc2F)oc2ccc(S(=O)(=O)N3CCOCC3)cc12`, the Potency result was “inactive”.
For `CCCn1c(N2CCN(Cc3cccc(C)c3)CC2)nc2c1c(=O)[nH]c(=O)n2C` the value was “inactive”; for `O=C1NC[C@@H](c2ccccc2)OC(=O)[C@@H](Cc2ccc(F)cc2)CC/C=C/C[C@@H]1CC(=O)N(CCO)Cc1ccccc1`, “inactive”.
For `COC(=O)N/N=C\c1cc(Br)ccc1OCc1ccccc1` the value was “inactive”; for `Cc1ccc(S(=O)(=O)N2[C@@H](c3ccc(C(C)(C)C)cc3)C(C(=O)O)=CC[C@H]2c2ccc(Cl)c(Cl)c2)cc1`, 10 µM (active).
For the molecule `CCN(CC)S(=O)(=O)c1ccc(Cl)c(NC(=O)COC(=O)c2c(C)noc2C)c1`, the Potency result is “inactive”.
The result for `CC(=O)OCC(=O)Nc1ccc(Cl)cc1Cl` reads “inactive”.
The result for `CCC(CO)Oc1cc(NCc2cccc(C)c2)c2ncn(C(C)C)c2c1` (stereo not drawn) reads “inactive”.
For `CCN=C1SC(C(=O)Nc2cccc(OCC)c2)CC(=O)N1CC` (stereo not drawn), the Potency entry is “inactive”.
For `COCCN1Cc2cccc(C(=O)N3CCN(c4cc(C)ccc4C)CC3)c2C1=O` the value was “inactive”; for `NC(=O)c1c(NC(=O)CSc2nnc(-c3ccco3)n2-c2ccccc2)sc2c1CCC2`, 5.01 µM (active); for `CSCCC(NC(=O)c1cc(C(C)(C)C)oc1C)C(=O)O` (stereo not drawn), “inactive”.
Regarding `CN=c1scc(-c2ccccc2F)n1/N=C/c1ccc(O)c(O)c1O`, the Potency is 7.08 µM (active).
As to `CN(c1ccccc1)S(=O)(=O)c1ccc(Cl)c(C(=O)NCCc2c[nH]c3ccccc23)c1`, the Potency entry is “inactive”.
The result for `CC1CCCCN1CCNC(=O)CC1Oc2ccccc2NC1=O` (stereo not drawn) reads “inactive”; that for `CN(c1cccc(NC(=O)Nc2cccc(Cl)c2)c1)S(C)(=O)=O`, “inactive”.
The result for `O=C(Nc1nc(-c2ccco2)c(-c2ccco2)s1)C1CC(=O)N(c2ccc3c(c2)OCCO3)C1` (stereo not drawn) reads 2.51 µM (active); that for `CC(C)c1ccc(CCNC(=O)c2ccc([N+](=O)[O-])cc2)cc1`, “inactive”.
